Records with an inconclusive call do not appear. Calls of active or inactive are those of the source. Calls follow the shape of the dose curve; as a rule, active = well fitted cell-killing curve with a large enough effect; inconclusive = small, poorly fitted or top-dose-only effect, or effect the other way; inactive = flat fitted curve, though single readings scatter.
Tests used:
Assay in all cases: Primary qHTS to identify gynecologic anti-cancer compounds using libraries of approved drugs and bioactive compounds (AID 1345084); also: nearly all actives have a fitted effect of over 55% in size
CAOV3 = details: Gynecologic cancer cell panel viability, ATPlite luminescence, 48 h; series mostly up to 57.5 µM
Method in brief: (§1)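 Cell viability after 48 h drug treatment, ATPlite luminescence readout; five doses.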

CASKI = details: Gynecologic cancer cell panel viability, ATPlite luminescence, 48 h; series mostly up to 57.5 µM
Method in brief: as §1

Es-2 = details: Gynecologic cancer cell panel viability, ATPlite luminescence, 48 h; series mostly up to 57.5 µM
Method in brief: as §1

HeLa = details: Gynecologic cancer cell panel viability, ATPlite luminescence, 48 h; series mostly up to 57.5 µM
Method in brief: as §1

Hek293T = details: Gynecologic cancer cell panel viability, ATPlite luminescence, 48 h, control line for the selectivity index; series mostly up to 57.5 µM
Method in brief: as §1

JEG-3 = details: Gynecologic cancer cell panel viability, ATPlite luminescence, 48 h; series mostly up to 57.5 µM
Method in brief: as §1

OV90 = details: Gynecologic cancer cell panel viability, ATPlite luminescence, 48 h; series mostly up to 57.5 µM
Method in brief: as §1

PA-1 = details: Gynecologic cancer cell panel viability, ATPlite luminescence, 48 h; series mostly up to 57.5 µM
Method in brief: as §1

SKOV3 = details: Gynecologic cancer cell panel viability, ATPlite luminescence, 48 h; series mostly up to 57.5 µM
Method in brief: as §1

Tov-21-G = details: Gynecologic cancer cell panel viability, ATPlite luminescence, 48 h; series mostly up to 57.5 µM
Method in brief: as §1

Tov112D = details: Gynecologic cancer cell panel viability, ATPlite luminescence, 48 h; series mostly up to 57.5 µM
Method in brief: as §1
% is scaled to controls: 0 for no effect and ±100 for the full control effect.

C=CC1C(O[C@@H]2O[C@H](CO)[C@@H](O)[C@H](O)[C@H]2O)OC=C(C(=O)OC)C1Cc1nccc2c1[nH]c1ccccc12 (some centres undefined)
inactive: Potency (CAOV3) | Potency (CASKI) | Potency (Es-2) | Potency (HeLa) | Potency (Hek293T) | Potency (JEG-3) | Potency (OV90) | Potency (PA-1) | Potency (SKOV3) | Potency (Tov-21-G) | Potency (Tov112D)

CC1CCCC2OC2C(=O)c2c(O)cc(O)cc2CC(=O)O1 (centres undefined)
inactive: Potency (CAOV3) | Potency (CASKI) | Potency (Es-2) | Potency (HeLa) | Potency (Hek293T) | Potency (JEG-3) | Potency (OV90) | Potency (PA-1) | Potency (SKOV3) | Potency (Tov-21-G) | Potency (Tov112D)

C=C1CC[C@H]2[C@@H](/C=C(\C)C(=O)[C@@]3(OC(C)=O)C[C@H](C)[C@H](OC(C)=O)[C@@H]3[C@H]1OC(C)=O)C2(C)C
inactive: Potency (CAOV3) | Potency (CASKI) | Potency (Es-2) | Potency (HeLa) | Potency (Hek293T) | Potency (JEG-3) | Potency (OV90) | Potency (PA-1) | Potency (SKOV3) | Potency (Tov-21-G) | Potency (Tov112D)

CC(=O)NC(CCC(=O)O)C(=O)NCCc1ccc(O)cc1 (centres undefined)
inactive: Potency (CAOV3) | Potency (CASKI) | Potency (Es-2) | Potency (HeLa) | Potency (Hek293T) | Potency (JEG-3) | Potency (OV90) | Potency (PA-1) | Potency (SKOV3) | Potency (Tov-21-G) | Potency (Tov112D)

C[C@@]12C[C@]3(O)O[C@H](O1)[C@]1(COC(=O)c4ccccc4)[C@H]3C[C@@]12O[C@@H]1O[C@H](COC(=O)c2ccccc2)[C@@H](O)[C@H](O)[C@H]1O
inactive: Potency (CAOV3) | Potency (CASKI) | Potency (Es-2) | Potency (HeLa) | Potency (Hek293T) | Potency (JEG-3) | Potency (OV90) | Potency (PA-1) | Potency (SKOV3) | Potency (Tov-21-G) | Potency (Tov112D)

CCC(C)(O)C(O)C(=O)OCc1ccc(O[C@@H]2O[C@H](CO)[C@@H](O)[C@H](O)[C@H]2O)c(OC)c1 (some centres undefined)
inactive: Potency (CAOV3) | Potency (CASKI) | Potency (Es-2) | Potency (HeLa) | Potency (Hek293T) | Potency (JEG-3) | Potency (OV90) | Potency (PA-1) | Potency (SKOV3) | Potency (Tov-21-G) | Potency (Tov112D)

CC(=O)OC[C@@]12[C@H](O)C[C@@H](C)[C@]3(C[C@@H](c4ccoc4)OC3=O)[C@H]1C[C@H](O)C[C@]21CO1
inactive: Potency (CAOV3) | Potency (CASKI) | Potency (Es-2) | Potency (HeLa) | Potency (Hek293T) | Potency (JEG-3) | Potency (OV90) | Potency (PA-1) | Potency (SKOV3) | Potency (Tov-21-G) | Potency (Tov112D)

CC1CCC2(C)C(CC(O)C(O)C23CO3)C1(C)CCC1=CC(O)OC1=O (centres undefined)
inactive: Potency (CAOV3) | Potency (CASKI) | Potency (Es-2) | Potency (HeLa) | Potency (Hek293T) | Potency (JEG-3) | Potency (OV90) | Potency (PA-1) | Potency (SKOV3) | Potency (Tov-21-G) | Potency (Tov112D)

CC(=O)O[C@@H]1C[C@]2(C)[C@@]3(CCC4[C@@]5(C)CC[C@H](O[C@@H]6O[C@H](C(=O)O)[C@@H](O)[C@H](O[C@@H]7O[C@H](CO)[C@H](O)[C@H](O)[C@H]7O[C@@H]7O[C@@H](C)[C@H](O)[C@@H](O)[C@H]7O[C@@H]7OC[C@](O)(CO)[C@H]7O)[C@H]6O[C@@H]6O[C@H](CO)[C@H](O)[C@H](O)[C@H]6O)C(C)(C)C5CC[C@]42C)O[C@@H](O)[C@]12C3CC(C)(C)[C@@H](OC(=O)/C=C/c1ccc(O)c(O)c1)[C@@H]2OC(=O)/C=C/c1ccccc1 (some centres undefined)
inactive: activity change, negative = cytotoxicity (CAOV3) 0.993% [at 6.55 µM] | activity change, negative = cytotoxicity (CASKI) 8% [at 6.55 µM] | activity change, negative = cytotoxicity (Es-2) -3.99% [at 6.55 µM] | activity change, negative = cytotoxicity (HeLa) 2.04% [at 6.55 µM] | activity change, negative = cytotoxicity (Hek293T) 0.066% [at 6.55 µM] | activity change, negative = cytotoxicity (JEG-3) -2.17% [at 6.55 µM] | activity change, negative = cytotoxicity (OV90) -7.75% [at 6.55 µM] | activity change, negative = cytotoxicity (PA-1) 24% [at 6.55 µM] | activity change, negative = cytotoxicity (SKOV3) 3.32% [at 6.55 µM] | activity change, negative = cytotoxicity (Tov-21-G) 17% [at 6.55 µM] | activity change, negative = cytotoxicity (Tov112D) 6.15% [at 6.55 µM]

CC(C)c1cc2c(c(O)c1O[C@@H]1O[C@H](CO)[C@@H](O)[C@H](O)[C@H]1O)CC1(O)CCC(O)C(C)(C)C1CC2 (some centres undefined)
inactive: Potency (CAOV3) | Potency (CASKI) | Potency (Es-2) | Potency (HeLa) | Potency (Hek293T) | Potency (JEG-3) | Potency (OV90) | Potency (PA-1) | Potency (SKOV3) | Potency (Tov-21-G) | Potency (Tov112D)

COc1cc(C(=O)OC[C@H]2O[C@H](O[C@@]3(CO)O[C@@H](CO)[C@H](O)[C@H]3O)[C@H](O)[C@@H](O)[C@@H]2O)ccc1O
inactive: Potency (CAOV3) | Potency (CASKI) | Potency (Es-2) | Potency (HeLa) | Potency (Hek293T) | Potency (JEG-3) | Potency (OV90) | Potency (PA-1) | Potency (SKOV3) | Potency (Tov-21-G) | Potency (Tov112D)

O=c1ccn([C@@H]2O[C@H](CO)[C@@H](O)[C@H]2O)c(=O)[nH]1
inactive: Potency (CAOV3) | Potency (CASKI) | Potency (Es-2) | Potency (HeLa) | Potency (Hek293T) | Potency (JEG-3) | Potency (OV90) | Potency (PA-1) | Potency (SKOV3) | Potency (Tov-21-G) | Potency (Tov112D)

COC1=CC(=O)O[C@@H](CCc2ccccc2)[C@@H]1O
inactive: Potency (CAOV3) | Potency (CASKI) | Potency (Es-2) | Potency (HeLa) | Potency (Hek293T) | Potency (JEG-3) | Potency (OV90) | Potency (PA-1) | Potency (SKOV3) | Potency (Tov-21-G) | Potency (Tov112D)

C[C@]12CC[C@@H]3c4ccc(O[C@@H]5O[C@H](C(=O)O)[C@@H](O)[C@H](O)[C@H]5O)cc4CC[C@H]3[C@@H]1CCC2=O
inactive: Potency (CAOV3) | Potency (CASKI) | Potency (Es-2) | Potency (HeLa) | Potency (Hek293T) | Potency (JEG-3) | Potency (OV90) | Potency (PA-1) | Potency (SKOV3) | Potency (Tov-21-G) | Potency (Tov112D)

Source: PubChem BioAssay (NCATS)
